Drawing on PubChem BioAssay (NCI), this text covers growth for 34 molecules.

This is part of a sample that, as a whole, favours compounds with a hit. Of some 83,000 tested, about 20% had one in any assay.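 48-hour exposure, single concentration, 96-well plates; percent growth endpoint where 0 means no net growth. Active: below 10.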 Values without a mark were called inactive. The source made the active and inactive calls.

The assay deals with ACHN renal. The assay is described as follows: NCI-60 one-dose screen, 48 h (100 = growth as untreated, 0 = no growth, -100 = all killed). The settings on record: 10 µM unless noted.
Take `CCC(=O)Nc1ccc(-c2nc(-c3cccc(O)c3)c(-c3ccnc(Br)c3)[nH]2)cc1`: the growth is 82.8%.

As for `NC(=O)c1c(NC(=O)c2cccc(OC(F)(F)F)c2)sc2c1CCC(=O)C2`, the growth is 20.2%.

As for `COc1cc(C2=NN(C(C)=O)C(c3ccc(N4CCOCC4)cc3)C2)cc(OC)c1OC` (centres undefined), the growth is 99.6%.

`CCC(=O)Nc1cc(Nc2cc(NC3CC3)n3ncc(C#N)c3n2)ccc1C`: the growth was 13.8%.

On to `O=C(CSc1ccc(-c2nc3ccccc3[nH]2)cn1)N1CCN(c2ccccc2F)CC1`, for which the growth is 93.2%.

`NCCN1CCN(c2nc(-c3ccccc3)nc3nc(-c4ccccc4)oc23)CC1`: the growth is -95.4% (active).

As for `CCN(CC)Cc1c(-c2cccc(OC(F)(F)F)c2)[nH]c2ccc(N3CCCC3)cc2c1=O`, the growth was 98.4%.

On to `C#C[C@]1(O)CC[C@H]2[C@@H]3CC=C4c5sc(-c6ccc(OC)cc6)nc5CC[C@]4(C)[C@H]3CC[C@@]21C`, for which the growth is 59.8%.

As to `C#C[C@]1(O)CC[C@H]2[C@@H]3CC=C4c5sc(Nc6cc(OC)ccc6OC)nc5CC[C@]4(C)[C@H]3CC[C@@]21C`, the growth was 36.5%.

Consider `O=C(Nc1cccc(-c2nc(-c3ccc(NC(=O)c4cccnc4)cc3Cl)no2)c1)Nc1ccc(NC(=O)C2CC2)c(C(F)(F)F)c1`, for which the growth was 9.95% (active).

As for `O=C(Nc1ccc(-c2nc(-c3cccc(O)c3)c(-c3ccnc(Br)c3)[nH]2)cc1)c1ccccc1`, the growth was 16.5%.

Turning to `COc1ccccc1N1CCN(C2=NN=C(c3cccc(Cl)c3)c3ccccc3C2)CC1`, the growth is 28.5%.

Regarding `O=C(NNc1nc2cc(F)c(F)cc2n2cccc12)c1ncccn1`, the growth is 12.7%.

As to `O=C(CN1C(=O)CSC1=O)Nc1ccc(C(=O)/C=C/c2cc3ccccc3nc2Cl)cc1`, the growth is 83.5%.

As to `O=C(C[n+]1ccnc2ccccc21)c1ccc(O)c(O)c1`, the growth was 17.8%.

Take `Cn1ccnc1C(=O)/C=C/c1ccc(C(=O)Nc2ccc(NC(=O)CCNC(=O)c3csc(Br)n3)cc2)cc1`: the growth is 61.8%.

As to `COc1ccc(Oc2ccc(C3CC(c4cc(OC)c(OC)c(OC)c4)=NN3C(C)=O)cc2)cc1` (centres undefined), the growth is 20.8%.

Take `O=C1/C(=C/c2ccccc2[N+](=O)[O-])Oc2ccc(O)cc21`: the growth was 2.35% (active).

On to `O=c1c2ccccc2nc(COc2ccccc2)n1/N=C/C=C/c1ccccc1`, for which the growth was 96.8%.

`C#C[C@]1(O)CC[C@H]2[C@@H]3CC=C4c5sc(C6CC6)nc5CC[C@]4(C)[C@H]3CC[C@@]21C`: the growth was 91.4%.

With `Cc1ccc(S(=O)(=O)N/N=C/c2cn(-c3ccc(F)cc3)nc2-c2ccc(S(C)(=O)=O)cc2)cc1`, the growth is 102%.

For `C#C[C@]1(O)CC[C@H]2[C@@H]3CC=C4c5sc(-c6ccccn6)nc5CC[C@]4(C)[C@H]3CC[C@@]21C`, the growth is 75.8%.

On to `CCOC(=O)c1c(NC(=O)c2cccc(C(F)(F)F)c2)sc2c(CN3CCN(C)CC3)c(O)ccc12`, for which the growth was -98.8% (active).

Turning to `CCOC(=O)Nc1ccc(-c2nc(-c3cccc(O)c3)c(-c3ccnc(Br)c3)[nH]2)cc1`, the growth is 36.5%.

Consider `COc1ccc(NS(=O)(=O)c2ccc(-c3cnc(C4CC4)o3)cc2)cc1Cl`, for which the growth is 46.1%.

As to `O=S(=O)(Nc1ccc(I)c(Cl)c1)c1ccc(-c2cnc(C3CC3)o2)cc1`, the growth is 41.5%.

`O=S(=O)(Nc1ccc2c(c1)OC(F)(F)O2)c1ccc(-c2cnc(C3CC3)o2)cc1`: the growth is 57.1%.

For the molecule `O=C(CN1CCN(c2cc(=O)n(-c3ccccc3)c3ccccc23)CC1)Nc1ccc([N+](=O)[O-])cc1`, the growth was 87%.

Regarding `CN(c1ccc(Cl)cc1)S(=O)(=O)c1ccc(-c2cnc(C3CC3)o2)cc1`, the growth was 33.6%.

Regarding `O=C(/C=C/c1cn(-c2ccccc2)nc1-c1ccc(Cl)cc1)c1cc2ccccc2oc1=O`, the growth is 59.9%.

Consider `O=C1C[C@@H](c2ccccc2)Oc2c(Cc3ccccc3O)c(O)c(Cc3cc(Cc4cc(Cc5ccccc5O)ccc4O)ccc3O)c(O)c21`, for which the growth is 94.4%.

Regarding `CCC(CC)N1C(=O)/C(=c2\sc3n(c2=O)C2C(NN=3)N(CC)C(=O)N2CC)c2ccccc21` (centres undefined), the growth was 32%.

On to `COC(=O)Nc1ccc(-c2nc(-c3cccc(O)c3)c(-c3ccnc(Br)c3)[nH]2)cc1`, for which the growth was 60.4%.

For `CC(=O)Nc1ccc(NC(=O)Nc2cccc(-c3nc(-c4ccc(NC(=O)c5cccs5)cc4Cl)no3)c2)cc1C(F)(F)F`, the growth was 3.84% (active).
